High-throughput results from PubChem BioAssay.
In the library only some 7.3% were active in any assay of this set; here they are far more common.
FLuc modulator – inhibits or activates purified firefly luciferase, miR-21 counter-screen | purified FLuc, Km substrates, luminescence inhibition | Potency, µM (highest dose often 57.5 µM), inactives show at the top dose activity change, negative = inhibition, usual class: inhibitors | 360,000 tested, 6.9% active | AID 588342;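 note: plate controls were vehicle for no effect and reference inhibitor for full effect; nearly all actives have a fitted effect of over 55% in size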
Target sequence (P08659 whole entry, looked up): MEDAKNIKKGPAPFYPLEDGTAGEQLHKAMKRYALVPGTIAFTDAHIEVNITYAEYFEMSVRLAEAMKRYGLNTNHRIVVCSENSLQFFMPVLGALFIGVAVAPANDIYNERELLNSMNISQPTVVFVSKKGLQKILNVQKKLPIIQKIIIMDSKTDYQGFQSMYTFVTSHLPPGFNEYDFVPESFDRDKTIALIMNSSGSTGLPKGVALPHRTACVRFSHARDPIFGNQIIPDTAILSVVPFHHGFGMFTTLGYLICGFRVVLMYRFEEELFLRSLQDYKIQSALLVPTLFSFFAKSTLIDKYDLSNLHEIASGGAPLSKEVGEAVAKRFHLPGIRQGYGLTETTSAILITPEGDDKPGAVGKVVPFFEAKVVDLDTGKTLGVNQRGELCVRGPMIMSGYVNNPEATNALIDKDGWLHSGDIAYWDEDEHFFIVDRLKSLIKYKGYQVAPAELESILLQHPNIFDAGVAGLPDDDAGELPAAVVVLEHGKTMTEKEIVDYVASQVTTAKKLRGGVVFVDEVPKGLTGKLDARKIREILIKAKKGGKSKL
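Biochemical qHTS of compounds, final roughly 60 µM downward over six points, against 10 nM purified firefly luciferase using Km concentrations of substrates (10 uM D-luciferin, 10 uM ATP) in Tris acetate pH 7.5 buffer; luminescence output.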
NPC1 promoter act – activates the NPC1 promoter. Huh7 NPC1 promoter luciferase reporter, 24 h. Potency, µM (series often up to 9.22 µM), for inactives: at the top dose activation, usual class: activators. 320,000 tested, 2.4% active. AID 485313; note: % of control where 0% means no effect; nearly all actives have a fitted effect of over 60% in size
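NPC1 promoter–luciferase Huh7 cells; 24 h compound; luminescence.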
Rab9 promoter act – activators of Rab9 promoter; Potency, µM (doses to about 9.22 µM), inactives show top-dose activation, negative = inhibition, actives largely listed as activators; 320,000 tested, 2.8% active; Huh7 Rab9 promoter-luciferase reporter, luminescence, 24 h; note: % of control where 0% means no effect; nearly all actives have a fitted effect of over 60% in size
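Luminescence from Amplite-detected luciferase (10 minutes, ambient) reports Rab9 promoter activation. Before that, stable Rab9-luciferase Huh7 cells (1500/well, reduced-serum OP-MEM I plus 10% FBS) were exposed to compound for 24 hours at 37C.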
Luc counter – blocks Kinase-Glo luciferase, a counter-screen artifact | Q27757 | Kinase-Glo luciferase, ATP luminescence, 8 min | Potency, µM (series often up to 38.3 µM), for inactives: at the highest dose activity change, negative = inhibition, usual class: inhibitors | 200,000 tested, 0.28% active | AID 1379; note: % is set by controls: 0 for no effect and ±100 for the full control effect; nearly all actives have a fitted effect of over 60% in size
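Substrate mix (final 50 mM imidazole pH 7.2, 50 mM KCl, 7 mM MgCl2, 10 uM ATP, 0.01% Tween 20, 0.05% BSA) plus pin-tool compound, then Kinase-Glo detection mix; 8 min ambient, luminescence read.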
SMN2 splice enh – increases expression of the SMN2 splice variant. 210,000 tested, 2.8% active. AID 1458. Potency, µM (top dose mostly 46.1 µM), for the others: top-dose activity change, positive = activation, actives largely listed as activators. HEK293 SMN2-luciferase splicing reporter, luminescence, 30-36 h; note: % of control where 0% means no effect; nearly all actives have a fitted effect of over 55% in size
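HEK293 cells carry an SMN2 […]–luciferase reporter in which exon 7 inclusion puts luciferase in frame. Cells were plated 10-12 h before compound addition, then incubated 30-36 h at 37C. ONE-Glo luminescence was read; sodium butyrate at 4.5 mM final served as control.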
* = called active by the depositor; ? = inconclusive; · = not tested or not shown; [ ] = remark or other dose. Calls come from the whole dose curve; as a rule, active = well fitted curve in the direction sought with a large enough effect; inconclusive = small, poorly fitted or top-dose-only effect, or another doubt; inactive = no such curve, though single readings can be large; an effect the other way counts as inactive or inconclusive. Potency is the fitted concentration of half-maximal effect.

SMILES | FLuc modulator | NPC1 promoter act | Rab9 promoter act | Luc counter | SMN2 splice enh
CC(C)(C)n1ncc2c(=O)n(Cc3ccc(Cl)c(SC(F)(F)F)c3)cnc21 | -1% | · | · | · | ·
O=C(Nc1ccccc1C(=O)N/N=C/c1ccc(O)cc1)c1ccccc1 | 0.15µM* | ? | ? | · | ·
Cc1ccccc1OCC(=O)N/N=C/c1cn(C)c2ccccc12 | 15µM* | -1% | 13% | · | ·
Cc1cccc(Nc2nnc(-c3ccc(C)c(S(=O)(=O)N4CCN(C)CC4)c3)c3ccccc23)c1 | -19% | · | · | · | -36%
Cc1cc(-c2csc(Nc3ccccn3)n2)ccc1F | 1.7µM* | 1.4µM* | 1.6µM* | · | ·
COc1ccc(-c2nnc(N3CCCCC3)c3ccccc23)cc1 | ? | -2% | -3% | -2% | -31%
Cc1cccc(-n2c(C)cc(/C=N/NC(=O)c3ccc(CN4CCOCC4)cc3)c2C)c1 | ? | -1% | -8% | -1% | -30%
COc1ccc(CNC(=O)c2cc(-c3ccc(OC)cc3)on2)cc1 | 5% | · | · | · | -10%
Cc1ccc(/C=C2\SC(=S)N(CCCC(=O)Nc3ccccc3C(=O)O)C2=O)cc1 | 4% | 3% | -2% | · | ·
Cc1ccc(-n2ncc3c(N4CCC(Cc5ccccc5)CC4)ncnc32)cc1 | -13% | · | · | · | ·
CC1N(C)c2cc(NC(=O)c3ccco3)c(P(=O)(Nc3ccc([N+](=O)[O-])cc3)N3CCOCC3)cc2C1(C)C (stereo unspecified) | 6% | 1% | -26% | 0% | -29%
O=C(Nc1ccccc1)Nc1ccc(F)c([N+](=O)[O-])c1 | 17µM* | -3% | -4% | -5% | -47%
CCNC(=O)C1CCN(c2nnc(C)c3c(C)n(-c4ccc(OC)cc4)nc23)CC1 | -1% | · | · | · | ·
CCCCNc1ncnc2c1cnn2-c1ccccc1 | 5.4µM* | ? | ? | -6% | 3.5µM*
CCc1cc2c(cc3c(=O)n(CC(=O)NC4CCC(C)CC4)ncn32)s1 (stereo unspecified) | 3% | · | · | · | 6%
CC(C)(C)C(=O)NCC12C=CC(O1)C1C(=O)N(c3ccccc3)C(=O)C12 (stereo unspecified) | 2% | -4% | 0% | 4% | -19%
Cc1ccc(CCNC(=O)c2ccc3nc(N4CCC(C)CC4)sc3c2)cc1 | -14% | · | · | · | 0%
COC(=O)[C@H]1[C@H]2CC3c4[nH]c5ccccc5c4CCN3C[C@@H]2CC[C@@H]1O (stereo partly specified) | · | · | · | -3% | -11%
COc1ccc(C(=O)N2CC3(CC(c4cccc(NC(=O)COc5ccc(Cl)cc5)c4)=NO3)C[C@@H]2C(N)=O)cc1 (stereo partly specified) | 11µM* | 1% | -2% | · | ·
Cc1ccc(NC(=O)c2ccccn2)c(Br)c1 | 7.6µM* | ? | 2.8µM* | · | ·
O=C(CSc1nnc(NC(=O)c2ccco2)s1)Nc1ccc(F)cc1 | 15µM* | 11% | 19% | 1% | 26%
COC(=O)c1ccc(NC(=O)CN(c2cccc(C(F)(F)F)c2)S(C)(=O)=O)cc1 | -1% | · | · | · | -20%
CCOC(=O)CCc1c(C)c2ccc(OCC)c(C)c2oc1=O | 12µM* | 2% | -8% | 20% | -6%
CCCS(=O)(=O)NCCc1sc2nc(-c3ccc(F)cc3)nn2c1C | -20% | · | · | · | ·
COc1ccc2o/c(=N\O)c(C(=O)Nc3ccccc3OC)cc2c1 | ? | -1% | -2% | -5% | 22%
SMILES | FLuc modulator | NPC1 promoter act | Rab9 promoter act | Luc counter | SMN2 splice enh
CCc1ccc(-n2nc(CO)c(C(=O)NCc3cccs3)n2)cc1 | -15% | · | · | · | -25%
N#C/C(=C/c1ccc(O)c([N+](=O)[O-])c1)C(=O)Nc1ccccc1 | 13µM* | -31% | -7% | · | ·
COCc1cc(C)nc(N/N=C/c2ccc(-c3ccc(Cl)cc3[N+](=O)[O-])o2)c1C#N | -10% | 0% | 4µM* | 0% | -3%
CC(=O)Nc1ccc(-c2cc(C(=O)O)c3ccc(C)cc3n2)cc1 | 17µM* | 18% | 4% | · | ·
CN(C)C(=O)c1ccc(NC(=O)CSc2nnc(-c3ccc4c(c3)OCO4)o2)cc1 | 1% | 7% | 0% | · | ·
O=C(COC(=O)c1ccc2ncsc2c1)Nc1cccc(Cl)c1 | 0% | -30% | -2% | · | ·
COc1ccc(Br)cc1C(=O)Nc1nc2ccc(F)cc2s1 | ? | · | · | · | -54%
O=C(NCCOc1ccccc1Cl)c1cc(F)c(F)cc1Cl | 5.4µM* | 2.8µM* | 2.2µM* | · | ·
CC(C(=O)O)c1ccc(C(=O)c2ccccc2)s1 (stereo unspecified) | 17µM* | 6% | 29% | · | ·
